In the library only some 21% were active in any assay of this set; here they are far more common.
CHX counter – counter-screen for Shiga toxin inhibitors: cycloheximide protein synthesis inhibition | 300,000 tested, 12% active | AID 2314 | max response, % | cell reporter, cycloheximide protein synthesis inhibition counterscreen; in the data active means max response mostly above about 13%, no sharp cut-off; inactive means mostly below about 14%; further: read at 38.3 µM for the half of the compounds with a filed dose; 0% is about no effect
HCV inh – HCV inhibition; Huh7.5.1 HCVcc-Cre infection, luciferase reporter, 44 h; Potency, µM (top dose mostly 41.8 µM), inactives show top-dose activity change, negative = inhibition, usual class: inhibitors; 340,000 tested, 3.4% active; AID 651820; further: potency means the concentration at half of the fitted maximal effect; on the % scale 0 is the no-effect control and ±100 the full control effect
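Infectious HCVcc-Cre (~0.5 moi) was added to cells just after compound, with cells seeded 4 h earlier at 1,000 per well. Luciferase activity after 44 h culture reported infection; substrate was incubated 15 min at room temperature before reading.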
Pf growth 96h – inhibits malaria parasite growth, 96 h. P. falciparum luciferase reporter growth, 96 h. Potency, µM (series often up to 28.7 µM), for the others: top-dose activity change, negative = inhibition, most hits filed as inhibitors. 320,000 tested, 6.9% active. AID 504834; further: potency means the concentration at half of the fitted maximal effect; on the % scale 0 is the no-effect control and ±100 the full control effect
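Luminescence readout: decreased luciferase signal marks inhibited growth of reporter-expressing P. falciparum in infected red cells (2% hematocrit, 0.05% parasitemia final), exposed to compound two generations (96 h, 37 C, 5% CO2).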
Shiga inhibitor – Shiga toxin inhibition; Vero cells, Shiga toxin protein synthesis inhibition reporter; inhibition, % at 38.7 µM; 290,000 tested, 9.2% active; in the data active means inhibition mostly above about 28%, no sharp cut-off; inactive means mostly below about 43%; further: 0% is about no effect
HCMV antiviral – inhibitors of human cytomegalovirus; HFF cells, HCMV-luciferase reporter, 72 h; active compounds read low; activity change, negative = inhibition, % at 57.5 µM; 410,000 tested, 4.5% active; in the data active means activity change below about -60%; inconclusive means no clear call, values can overlap the other calls; inactive means above about -39%; further: on the % scale 0 is the no-effect control and ±100 the full control effect
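Steps: HFFs plated, 16 h 37C; compounds added; HCMV-luciferase added to MOI 1 PFU/cell; 72 h 37C; OneGlo reagent, 5 min room temperature; luminescence read, normalized to controls.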
Pf growth 48h – P. falciparum growth inhibition at 48 hours (one generation) | AID 504832 | Potency, µM (series often up to 28.7 µM), without a hit: top-dose activity change, negative = inhibition, hits mostly inhibitors | 310,000 tested, 5.9% active | P. falciparum luciferase growth in erythrocytes, 48 h; further: potency means the concentration at half of the fitted maximal effect; on the % scale 0 is the no-effect control and ±100 the full control effect
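Cell-based growth assay: transgenic P. falciparum expressing firefly luciferase, cultured in red cells within RPMI 1640 containing 0.5% w/v Albumax, 24 mM bicarbonate and gentamycin. A drop in luciferase activity indicates inhibition.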
Numbers without * were called inactive; [ ] = another dose, or the depositor's remark. Unless noted, the call rests on the fitted dose curve; in most records, active means well fitted inhibition curve with a large enough effect; inconclusive means small, poorly fitted or top-dose-only effect, or another doubt; inactive means no such curve, though single readings can be large or run the other way.

Results for CC(C)(C)[C@@H](O)C(Cc1ccc(Cl)cc1)n1cncn1 (some centres not stated) ?
CHX counter: 0; Shiga inhibitor: -1

How did Cc1ccccc1CN(C)CC(=O)Nc1cccc(S(=O)(=O)N(C)c2ccccc2)c1 do in these assays?
CHX counter: 4; HCV inh: inconclusive; Pf growth 96h: inconclusive; Shiga inhibitor: 12; HCMV antiviral: 7; Pf growth 48h: inconclusive

Results for c1csc(-c2nnc(-c3ccc(N4CCOCC4)cc3)o2)c1 ?
CHX counter: 47*; HCV inh: -14%; Pf growth 96h: -32%; Shiga inhibitor: 63*; HCMV antiviral: 104; Pf growth 48h: 19%

Results for N=c1c2c3c(sc2nc2n1CCCCC2)CCCCC3 ?
CHX counter: 32*; HCV inh: inconclusive; Pf growth 96h: inconclusive; Shiga inhibitor: 73*; HCMV antiviral: 81; Pf growth 48h: 41%

What do the screens show for `CC1(C)Cc2c(cnn2-c2ccc(F)cc2)C(NC(=O)c2ccco2)C1` (configuration not stated)?
CHX counter: 13; HCV inh: 2%; Pf growth 96h: -20%; Shiga inhibitor: 22*; HCMV antiviral: -22; Pf growth 48h: 58%

What do the screens show for `O=C(NCCCN1CCCC1=O)c1cccnc1`?
CHX counter: -1; HCV inh: 15%; Shiga inhibitor: -3; HCMV antiviral: 13; Pf growth 48h: 17%

How did CCOC(=O)c1sc2ncnc(NCC(c3cccs3)N(C)C)c2c1C (configuration not stated) do in these assays?
CHX counter: 24*; HCV inh: 10µM*; Pf growth 96h: -51%; Shiga inhibitor: 40; HCMV antiviral: -16

What do the screens show for `COCCNC(=S)N(C)[C@H]1C[C@H]2c3[nH]c4c(-c5ccc6c(c5)OCO6)cccc4c3CCN2C(=O)[C@H]1[C@H](C)O`?
HCMV antiviral: -13

What do the screens show for `Cc1ccc(C(=O)NCCc2nnc3ccc(SCC(=O)N4CCCCC4)nn23)cc1`?
CHX counter: 16; HCV inh: 18%; Pf growth 96h: inconclusive; Shiga inhibitor: 17; HCMV antiviral: -1; Pf growth 48h: 3%

Results for CCCCCCSc1cccc(-c2nc3cc(C)ccn3c2NCc2ccccc2)c1 ?
HCV inh: -21%; Pf growth 96h: inconclusive; HCMV antiviral: 55; Pf growth 48h: inconclusive

How did CS(=O)(=O)N1N=C(c2cccs2)CC1c1ccc(F)cc1 (configuration not stated) do in these assays?
CHX counter: 33*; HCV inh: 3%; Pf growth 96h: -13%; Shiga inhibitor: 51; HCMV antiviral: -24; Pf growth 48h: 21%

How did O=C(NCc1ccc(Cl)c(Cl)c1)O[C@H]1CC[C@@]23CCCN2C(=O)CCC[C@H]3[C@H]1Cc1ccccc1 do in these assays?
HCMV antiviral: -5

Results for COc1cccc(OCCNc2cc(N3CCOCC3)ccc2[N+](=O)[O-])c1 ?
CHX counter: 44*; HCV inh: 14µM*; Pf growth 96h: 0.41µM*; Shiga inhibitor: 22; HCMV antiviral: 31; Pf growth 48h: 15%

What do the screens show for `OCc1nc2ccccc2n1CC(O)COc1ccccc1` (configuration not stated)?
CHX counter: -2; HCV inh: 19%; Pf growth 96h: 19%; Shiga inhibitor: 6; HCMV antiviral: 61; Pf growth 48h: 14%

What do the screens show for `C=CCn1c(SCC(=O)Nc2ccccc2)nnc1-c1cccc(S(=O)(=O)N2CCOCC2)c1`?
CHX counter: 11; HCV inh: -18%; Pf growth 96h: 27%; Shiga inhibitor: 20; HCMV antiviral: 33

How did Cc1cc(C)c(S(=O)(=O)NCc2ccccn2)c(C)c1 do in these assays?
CHX counter: 1; HCV inh: 20%; Pf growth 96h: 0%; Shiga inhibitor: 2; HCMV antiviral: -3; Pf growth 48h: 6%

How did COc1ccccc1-c1cc(C(=O)N2CCN(c3ccc(F)cc3)CC2)no1 do in these assays?
CHX counter: 1; HCV inh: inconclusive; Pf growth 96h: 8.3µM*; Shiga inhibitor: 36; HCMV antiviral: 14; Pf growth 48h: 35%

How did O=C(c1cc(-c2cccc(O)c2)on1)N1CCCCCC1 do in these assays?
CHX counter: 37*; HCV inh: -3%; Pf growth 96h: 37%; Shiga inhibitor: 112*; HCMV antiviral: 83; Pf growth 48h: 183%

Results for CCOc1cc(C2CC(=O)Nc3c2c(C)nn3-c2nc(C)cc(C)n2)ccc1O (configuration not stated) ?
HCMV antiviral: 1

How did Cc1sc2ncnc(N(C)C3CCCCC3)c2c1C do in these assays?
CHX counter: 11; HCV inh: -2%; Pf growth 96h: 0%; Shiga inhibitor: 45*; HCMV antiviral: -13; Pf growth 48h: 14%

What do the screens show for `O=C(Nc1cnn(Cc2ccc(F)cc2)c1)c1cc2nc(-c3ccco3)cc(C(F)(F)F)n2n1`?
CHX counter: -7; HCV inh: inconclusive; Pf growth 96h: 10µM*; Shiga inhibitor: -18; HCMV antiviral: 27; Pf growth 48h: 7%

Results for Nc1c(C(=O)Nc2ccc(Br)cc2)sc2nc(-c3ccncc3)ccc12 ?
CHX counter: 17; Shiga inhibitor: 18; HCMV antiviral: inconclusive

What do the screens show for `CCOC(=O)C[N+](C)(C)CCOC1CC2CCC1(C)C2(C)C` (configuration not stated)?
CHX counter: 0; HCV inh: 7%; Pf growth 96h: 0%; Shiga inhibitor: 18; HCMV antiviral: -35; Pf growth 48h: 2.1µM*

Results for CCOC(=O)c1c(C)[nH]c(C2=NNC(=Nc3ccccc3OC)SC2)c1C ?
CHX counter: 49*; HCV inh: inconclusive; Pf growth 96h: inconclusive; Shiga inhibitor: 42*; HCMV antiviral: 48; Pf growth 48h: inconclusive

Results for Fc1cc(F)c2nc(N3CCCC3)sc2c1 ?
CHX counter: 29*; HCV inh: 10%; Pf growth 96h: 88%; Shiga inhibitor: 150*; HCMV antiviral: inconclusive; Pf growth 48h: 97%

Results for CCOP(=O)(c1ccccc1)c1nc(-c2ccccc2C)oc1N1CCCCC1 (configuration not stated) ?
CHX counter: 0; HCV inh: inconclusive; Pf growth 96h: -30%; Shiga inhibitor: -21; HCMV antiviral: -2; Pf growth 48h: 13µM*

How did CC(=O)Nc1ccn(C2OC(C(COC(C)=O)NC(=O)C3CCCN3C(=O)OC(C)(C)C)C(OC(C)=O)C2OC(C)=O)c(=O)n1 (configuration not stated) do in these assays?
CHX counter: -5; Shiga inhibitor: -6

Results for COc1ccc(-c2nc3ccc(C4=C(C)CC(=O)NN4)cc3[nH]2)cc1 ?
Pf growth 96h: 7.6µM*; Pf growth 48h: inconclusive

Results for CN1C2C=C3C(C#N)=C(N)C(C#N)(C#N)[C@@H](c4cccc(F)c4)[C@@H]3C1CC2 (some centres not stated) ?
CHX counter: -3; HCV inh: 1%; Pf growth 96h: 0.66µM*; Shiga inhibitor: 43; HCMV antiviral: -7; Pf growth 48h: inconclusive

How did COc1ccccc1CCNC(=O)Cc1c(C)c2cc(Cl)c(O)cc2oc1=O do in these assays?
HCMV antiviral: -18

Source: PubChem
